Potency data for nine compounds are collected here from PubChem BioAssay (Tox21).

Test [1] in a line: qHTS assay to identify aromatase inhibitors - cell viability counter screen (AID 743084).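 Note: cells stimulated with testosterone during compound exposure; nearly all actives have a fitted effect of over 55% in size.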 Note: potency is the fitted concentration of half-maximal effect. In general terms: qHTS replaces the single test concentration by a dilution series.
A short description of test [2]: qHTS assay to identify small molecule that activate the aryl hydrocarbon receptor (AhR) signaling pathway - cell viability counter screen (AID 743086). Note: nearly all actives have a fitted effect of over 45% in size. Note: potency is the fitted concentration of half-maximal effect. Put shortly: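 HepG2-AhR-luc (HG2L7.5c1) cells, 4000/well, treated 24 h at 37 C with compound; viability measured as CellTiter-Fluor fluorescence after 30 min in the same wells as the luciferase read.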
Test [3] in a line: qHTS assay to identify small molecule antagonists of the peroxisome proliferator-activated receptor gamma (PPARg) signaling pathway - cell viability counter screen (AID 743194). Note: nearly all actives have a fitted effect of over 55% in size. Note: potency is the fitted concentration of half-maximal effect. Put shortly: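 Cytotoxicity counter screen in PPARg-bla HEK293H cells, same wells as reporter assay. Compounds plus 50 nM rosiglitazone (final) for 17 h at 37 C, then viability read by CellTiter-Glo luminescence.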

Test [4] can be described thus: qHTS assay for small molecule agonists of the antioxidant response element (ARE) signaling pathway - cell viability counter screen (AID 743203; calls by dose curve; note: nearly all actives have a fitted effect of over 55% in size; note: potency is the fitted concentration of half-maximal effect). Put shortly:
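Measured in the same wells as the beta-lactamase ARE reporter, this read-out is CellTiter-Glo luminescence from HepG2 ARE-bla cells given compounds for 16 hrs.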

Test [5] is described as follows: qHTS assay for small molecule activators of the heat shock response signaling pathway - cell viability counter screen (AID 743209). Note: nearly all actives have a fitted effect of over 50% in size. Note: potency is the fitted concentration of half-maximal effect. In short, it runs like this: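 Same-well multiplex: after 2.5 h room-temperature incubation with LiveBLAzer B/G substrate and fluorescence reading, CellTiter-Glo reagent was added to HSE-bla HeLa cells that had received compound for 5 h at 37 C; luminescence read after 30 min.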

Test [6] can be described thus: qHTS assay to identify small molecule agonists of the peroxisome proliferator-activated receptor delta (PPARd) signaling pathway - cell viability counter screen (AID 743211). Note: nearly all actives have a fitted effect of over 55% in size. Note: potency is the fitted concentration of half-maximal effect. In short, it runs like this: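 Viability was measured as CellTiter-Glo luminescence (30 min, room temperature) in the same wells as the beta-lactamase readout. GeneBLAzer PPARd UAS-bla HEK293H cells received compound after 5 h plating and were incubated 17 h at 37 C.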

The nature of test [7]: qHTS assay to identify small molecule antagonists of the peroxisome proliferator-activated receptor delta (PPARd) signaling pathway - cell viability counter screen (AID 743213). Note: nearly all actives have a fitted effect of over 50% in size. Note: potency is the fitted concentration of half-maximal effect. Put shortly:
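Agonist-stimulated (L165041, 300 nM final) HEK293H PPARd UAS-bla cells are exposed to compounds for 17 h at 37 C, and ATP-based luminescence (CellTiter-Glo) from the same wells reports cytotoxicity.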

Test [8] can be described thus: qHTS assay to identify small molecule agonists of the farnesoid-X-receptor (FXR) signaling pathway - cell viability counter screen (AID 743218). Note: nearly all actives have a fitted effect of over 45% in size. Note: potency is the fitted concentration of half-maximal effect. Put shortly: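 Readout: CellTiter-Glo luminescence, 30 min RT, multiplexed after the FXR-bla FRET reading. HEK 293T FXR-UAS-bla cells received compound 5 h post-plating and were incubated 16 h at 37 C.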
Test [9] can be described thus: qHTS assay to identify small molecule antagonists of the farnesoid-X-receptor (FXR) signaling pathway - cell viability counter screen (AID 743221; active = well fitted cell-killing curve with a large enough effect in the repeat runs, not every such curve was filed as active; note: nearly all actives have a fitted effect of over 50% in size; note: potency is the fitted concentration of half-maximal effect). Put shortly:
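Cytotoxicity counter screen run in the FXR-bla reporter wells: HEK 293T cells exposed to compound with 50 uM (final) chenodeoxycholic acid for 16 h, 37 C, then viability measured by CellTiter-Glo luminescence after 30 min, room temperature.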

The target of test [10] is Vitamin D3 receptor (Homo sapiens) (UniProt P11473). In words: qHTS assay to identify small molecule antagonists of the vitamin D receptor (VDR) signaling pathway (AID 743223; active = well fitted inhibition curve with a large enough effect in the signal ratio in the repeat runs, not every such curve was filed as active; the % refers to the signal ratio; note: potency is the fitted concentration of half-maximal effect). In short, it runs like this:
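Antagonist mode: compound added to VDR-bla cells alongside agonist 1alpha,25-dihydroxyvitamin D3 (3 nM final), incubation 16 h at 37C. Read-out is LiveBLAzer FRET fluorescence, 2 h at room temperature.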

The nature of test [11]: qHTS assay for small molecule agonists of the antioxidant response element (ARE) signaling pathway (AID 743202; active = well fitted activation curve with a large enough effect in the signal ratio in the repeat runs, not every such curve was filed as active; the % refers to the signal ratio). In short, it runs like this:
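HepG2 ARE-bla cells; 16 h treatment at 37 C; FRET-based beta-lactamase fluorescence read after 2 h substrate incubation at room temperature.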

Test [12] in a line: qHTS assay for small molecule activators of the heat shock response signaling pathway (AID 743210; active = well fitted activation curve with a large enough effect in the signal ratio in the repeat runs, with a control signal flat, not every such curve was filed as active; the % refers to the signal ratio;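 note: HeLa cells with beta-lactamase reporter driven by heat shock elements; series mostly up to about 63 µM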). In short, it runs like this: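 Following overnight attachment, HSE-bla HeLa cells received test compounds for 5 h at 37 C; beta-lactamase activity was then detected via FRET substrate fluorescence.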
In test [13] the target is Peroxisome proliferator-activated receptor delta (Homo sapiens) (UniProt Q03181). Nature of the test: qHTS assay to identify small molecule agonists of the peroxisome proliferator-activated receptor delta (PPARd) signaling pathway (AID 743212; calls by dose curve). In short, it runs like this:
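Tox21 library screened in GeneBLAzer PPARd UAS-bla HEK293H cells. After compound treatment at 37 C, a FRET-based beta-lactamase substrate was applied for 2 h and fluorescence recorded.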

For test [14] the target is unchanged. In words: qHTS assay to identify small molecule antagonists of the peroxisome proliferator-activated receptor delta (PPARd) signaling pathway (AID 743215; active = well fitted inhibition curve with a large enough effect in the signal ratio in the repeat runs, not every such curve was filed as active; the % refers to the signal ratio; note: potency is the fitted concentration of half-maximal effect). In short, it runs like this: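 Fluorescence from cleaved LiveBLAzer B/G FRET substrate (2 h, room temperature) reports PPARd-driven beta-lactamase in HEK293H UAS-bla cells. Cells had been treated 17 h at 37 C with compound plus 300 nM final L165041.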

Test [15] concerns the target Vitamin D3 receptor (Homo sapiens) (UniProt P11473). Nature of the test: qHTS assay to identify small molecule agonists of the vitamin D receptor (VDR) signaling pathway (AID 743222; calls by dose curve). In short, it runs like this: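 Following 4 h attachment at 37C, VDR-bla cells (2,000 per well) received DMSO-dissolved compounds or controls. After 16 h incubation, LiveBLAzer B/G FRET substrate was added and fluorescence read 2 h later at room temperature.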

In test [16] the target is Peroxisome proliferator-activated receptor gamma (Homo sapiens) (UniProt P37231). In words: qHTS assay to identify small molecule agonists of the peroxisome proliferator-activated receptor gamma (PPARg) signaling pathway (AID 743094; active = well fitted activation curve with a large enough effect in the signal ratio in the repeat runs, not every such curve was filed as active; the % refers to the signal ratio; note: potency is the fitted concentration of half-maximal effect). In short, it runs like this:
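Cell-based bla reporter, HEK293H background, PPARg-driven UAS. Pre-incubation 5 h, 37C, 5% CO2. Compound 17 h, 37C. Substrate 1 h RT; fluorescence.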

The target in test [17] is Bile acid receptor (Homo sapiens) (UniProt Q96RI1). Nature of the test: qHTS assay to identify small molecule antagonists of the farnesoid-X-receptor (FXR) signaling pathway (AID 743217; active = well fitted inhibition curve with a large enough effect in the signal ratio in the repeat runs, not every such curve was filed as active; the % refers to the signal ratio; note: potency is the fitted concentration of half-maximal effect). In short, it runs like this: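 FRET fluorescence after 2 h room-temperature LiveBLAzer loading gives the readout. Prior step: FXR-bla HEK 293T cells, seeded and incubated 5 h, received test compounds plus 50 uM final CDCA for 16 h at 37 °C.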

The target is the same in test [18]. In words: qHTS assay to identify small molecule agonists of the farnesoid-X-receptor (FXR) signaling pathway (AID 743220; active = well fitted activation curve with a large enough effect in the signal ratio in the repeat runs, not every such curve was filed as active; the % refers to the signal ratio). In short, it runs like this:
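FXR-UAS-bla HEK 293T cells carrying a UAS-driven beta-lactamase reporter were plated for 5 h at 37C/5% CO2, then exposed to DMSO-dissolved Tox21 10K compounds for 16 h at 37C. A LiveBLAzer B/G FRET substrate was loaded for 2 h at room temperature before fluorescence reading.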

SMILES strings stand for the structures. Where “and” joins values, the source holds several entries; their conditions need not be identical. Identical values can stand only once. Records with an inconclusive call do not appear. Calls of active or inactive are those of the source. Unless noted, calls come from the whole dose curve; as a rule, active = well fitted curve in the direction sought with a large enough effect in the repeat runs; inconclusive = weak or mixed curves; inactive = no such curve, though single readings can be large; an effect the other way counts as inactive or inconclusive.

Sequence of Vitamin D3 receptor (Homo sapiens) (P11473 whole entry, looked up): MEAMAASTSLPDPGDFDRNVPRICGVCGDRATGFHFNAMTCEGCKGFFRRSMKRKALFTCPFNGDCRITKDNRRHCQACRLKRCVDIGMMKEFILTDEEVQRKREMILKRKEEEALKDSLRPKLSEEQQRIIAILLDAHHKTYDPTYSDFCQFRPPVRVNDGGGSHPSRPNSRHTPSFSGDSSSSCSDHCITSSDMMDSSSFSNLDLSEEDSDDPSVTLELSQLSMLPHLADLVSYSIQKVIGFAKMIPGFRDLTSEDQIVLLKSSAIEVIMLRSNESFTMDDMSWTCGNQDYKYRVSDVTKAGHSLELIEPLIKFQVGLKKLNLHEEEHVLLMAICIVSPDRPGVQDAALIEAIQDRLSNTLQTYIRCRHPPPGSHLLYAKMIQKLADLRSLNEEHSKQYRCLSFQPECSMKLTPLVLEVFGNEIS
Sequence of Peroxisome proliferator-activated receptor delta (Homo sapiens) (Q03181 whole entry, looked up): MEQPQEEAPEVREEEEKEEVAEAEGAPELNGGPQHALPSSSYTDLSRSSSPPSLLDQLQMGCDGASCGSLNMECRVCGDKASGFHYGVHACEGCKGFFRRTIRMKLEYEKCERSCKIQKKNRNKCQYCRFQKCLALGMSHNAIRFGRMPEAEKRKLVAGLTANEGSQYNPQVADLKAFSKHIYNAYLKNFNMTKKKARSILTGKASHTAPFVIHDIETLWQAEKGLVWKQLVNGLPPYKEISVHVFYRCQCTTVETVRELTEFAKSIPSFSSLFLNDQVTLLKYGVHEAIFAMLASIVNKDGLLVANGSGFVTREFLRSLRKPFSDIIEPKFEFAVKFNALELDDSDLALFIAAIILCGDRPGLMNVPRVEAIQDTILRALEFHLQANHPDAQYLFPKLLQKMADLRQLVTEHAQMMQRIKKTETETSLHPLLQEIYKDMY
Sequence of Bile acid receptor (Homo sapiens) (Q96RI1 whole entry, looked up): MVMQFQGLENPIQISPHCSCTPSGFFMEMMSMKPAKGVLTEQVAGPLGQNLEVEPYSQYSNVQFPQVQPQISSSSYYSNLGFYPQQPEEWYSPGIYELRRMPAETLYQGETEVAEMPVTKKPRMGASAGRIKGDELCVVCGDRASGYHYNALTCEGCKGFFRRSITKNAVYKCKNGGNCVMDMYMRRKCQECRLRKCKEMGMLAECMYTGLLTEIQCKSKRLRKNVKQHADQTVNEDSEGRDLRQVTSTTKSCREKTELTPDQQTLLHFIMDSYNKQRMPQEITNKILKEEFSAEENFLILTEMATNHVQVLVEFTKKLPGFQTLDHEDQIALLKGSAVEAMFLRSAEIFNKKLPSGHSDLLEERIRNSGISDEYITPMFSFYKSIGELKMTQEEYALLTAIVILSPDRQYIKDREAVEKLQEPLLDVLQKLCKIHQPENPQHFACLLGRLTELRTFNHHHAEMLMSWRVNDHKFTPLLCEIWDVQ
Sequence of Peroxisome proliferator-activated receptor gamma (Homo sapiens) (P37231 whole entry, looked up): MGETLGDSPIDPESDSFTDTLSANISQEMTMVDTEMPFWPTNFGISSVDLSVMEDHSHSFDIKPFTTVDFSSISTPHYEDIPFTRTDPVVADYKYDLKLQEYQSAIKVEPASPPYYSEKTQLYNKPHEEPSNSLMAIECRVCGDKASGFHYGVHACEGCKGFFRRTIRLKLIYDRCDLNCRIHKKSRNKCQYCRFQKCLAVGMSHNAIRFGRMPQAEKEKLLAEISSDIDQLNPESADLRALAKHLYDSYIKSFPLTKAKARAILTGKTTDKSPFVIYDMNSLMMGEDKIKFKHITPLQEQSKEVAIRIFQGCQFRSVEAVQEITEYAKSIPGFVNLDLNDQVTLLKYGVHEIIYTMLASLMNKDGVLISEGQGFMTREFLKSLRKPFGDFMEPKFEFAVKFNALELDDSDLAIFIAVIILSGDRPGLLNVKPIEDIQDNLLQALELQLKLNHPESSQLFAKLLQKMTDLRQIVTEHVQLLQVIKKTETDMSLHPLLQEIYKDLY

Take `CCc1cc(Cc2cc(CC)cc(C(C)(C)C)c2O)c(O)c(C(C)(C)C)c1`: the Potency is 61.1 µM (active) in test [1]; 6.92 µM (active) in test [3]; 21.7 µM (active) in test [4]; 5.49 µM (active) in test [5]; 7.76 µM (active) in test [6]; 6.92 µM (active) in [7]. Further, the Potency is 11 µM (active) in test [8], 11 µM (active) in test [9] and 17.4 µM (active) in [10]. Also, the Potency result in test [2] is “inactive”.

In the case of `Cc1cc(N)c(S(=O)(=O)O)cc1Cl`, the Potency entry in test [1], in [2], in test [3], in test [11], in test [4] and in test [5] was “inactive” throughout. Moreover, the Potency result in [12], in [6], in test [13], in [7], in test [14] and in [8] was “inactive” in each case. Further, the Potency result in [9] and in test [15] was “inactive” each time.

`CC(C)(C)NC(=O)[C@@H]1C[C@@H]2CCCC[C@@H]2CN1C[C@@H](O)[C@H](Cc1ccccc1)NC(=O)[C@H](CC(N)=O)NC(=O)c1ccc2ccccc2n1`: the Potency in test [1] is 11.9 µM (active) and 13.9 µM (active); in test [2] it was 26.6 µM (active) and 22 µM (active); in [3], 49.6 µM (active); in [6], 35.1 µM (active); in [8], 55.7 µM (active). Besides, in test [13], the Potency entry was “inactive”.

Take `CCc1oc2ccccc2c1C(=O)c1cc(Br)c(O)c(Br)c1`: the Potency entry in [1], in test [2] and in test [5] was “inactive” throughout. For the same compound, the Potency in test [16] is 3.01 µM (active); in test [4], 23.7 µM (active).

Take `CCOC(=O)/C=C(C)/C=C/C=C(C)/C=C/c1c(C)cc(OC)c(C)c1C`: the Potency entry in test [1], in [2], in test [3], in [4], in [5] and in test [6] was “inactive” in each case. The Potency entry in test [7], in test [8] and in test [9] was “inactive” each time.

In the case of `CCCCN1C(=O)[C@@H]([C@H](O)C2CCCCC2)NC(=O)C12CCN(Cc1ccc(Oc3ccc(C(=O)O)cc3)cc1)CC2`, the Potency entry in [1], in test [3], in [5], in test [12], in test [6] and in test [7] was “inactive” throughout. The Potency result in test [14] and in [9] was “inactive” in each case. Also, the Potency in [2] was 8.63 µM (active).

Turning to `OC1(c2ccc(Cl)c(C(F)(F)F)c2)CCN(CCCC(c2ccc(F)cc2)c2ccc(F)cc2)CC1`, the Potency in [1] was 7.5 µM (active); in test [2] it was 21.1 µM (active); in test [3] it was 8.41 µM (active); in [4], 5.96 µM (active); in test [5], 7.5 µM (active); in [6] it was 4.73 µM (active). Also, the Potency in test [14] is 26.6 µM (active); in [8], 9.44 µM (active); in [9], 26.6 µM (active).

For the compound `CCCCCCCC/C=C/CCCCCCCC1=NCCN1CCO`, the Potency is 48.6 µM (active) in test [1]; 43.6 µM (active) in [3]; 24.3 µM (active) in test [4]; 19.5 µM (active) in test [5]; 54.9 µM (active) in test [17]; 21.9 µM (active) in [8]. The Potency result in [2] was “inactive”.

Consider `Cc1ccc2oc(CN(Cc3ccccc3)C(=O)Nc3c(F)cc(F)cc3F)c(-c3ccc(Cl)cc3)c2c1`, for which the Potency result in test [1], in test [2], in test [3], in test [4], in test [5] and in test [8] was “inactive” each time. Also, the Potency entry in test [18], in test [9] and in test [10] was “inactive” each time.
